In all, about 1,500 compounds went through this assay and about 430 (29%) were called active. A selection follows. Potency and affinity values are given separately. A number with no mark means an inactive call. The rule behind the calls is not given here.

This experiment in a line: insulin secretion activators without glucose, dose response, counter-screen for glucose-dependent insulin secretion activators, cell-based, INS-1E, Gaussia luciferase, luminescence, cherry-pick (AID 977606).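 Note: 0% = median of neutral control wells.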 Particulars: INS-1E Gaussia luciferase insulin secretion, no glucose, 100% = twice neutral-control luminescence; series mostly up to 35 µM; activation: at the top concentration. A general note: A counterscreen serves to expose hits that act by an unwanted route or on another target.
For the compound `COc1ccc(CCNC(=O)CCn2c(=O)c3ccccc3n(CC(=O)NCC3CCCO3)c2=O)cc1OC` (stereo not given), the “activation” value is -5.57%. Regarding `COc1ccc(-c2noc(CCC(=O)Nc3cccnc3)n2)cc1OC`, the “activation” value is -7.28%. Consider `Cc1cc(NS(=O)(=O)c2ccc(NC(=O)C(C)Oc3ccccc3Cl)cc2)no1` (stereo not given), for which the “activation” value is -2.54%. For `CC1(C)CC(=O)C(C=NC2CC(C)(C)NC(C)(C)C2)=C(O)C1`, the “activation” value is 6.48%. As for `COCCNc1nc(NC(C)C)nc2ccsc12`, the “activation” value is 26.7%. As for `CCn1nnnc1NCc1ccc(OCc2c(F)cccc2Cl)c(OC)c1`, the “activation” value was -2.98%. Consider `COCCN1Cc2cccc(C(=O)NCc3ccccc3OC)c2C1=O`, for which the “activation” value was -9.74%. For `COc1cc2ccc(C(C)=O)cc2cc1OC` the value was 0.658%. `COc1ccc2ccc(=O)oc2c1CC=C(C)C`: the “activation” value was -9.17%.

Consider `Cc1ccc(NC(=O)CN(C(=O)N2CCN(C)CC2)S(=O)(=O)c2ccc(C)cc2)cc1`, for which the “activation” value is 14.7%. As to `FC(F)(F)c1cc(CCN2CCNC[C@@H]2Cc2ccccc2)cc(C(F)(F)F)c1`, the “activation” value is 1100%.

Turning to `NC(=O)C1CCN(C(=O)CCNS(=O)(=O)c2ccccc2F)CC1`, the “activation” value is 2.4%. Turning to `COc1ccccc1C(OC(=O)c1cccs1)C(=O)NCC1CCCO1` (stereo not given), the “activation” value was -14.5%. Regarding `CC(=O)Nc1cccc(-n2c(=O)n(Cc3ccccc3)c(=O)c3[nH]cnc32)c1`, the “activation” value is -4.52%. Consider `O=C(c1cccs1)N(Cc1cccc(F)c1)C1CCS(=O)(=O)C1` (stereo not given), for which the “activation” value is 0.85%.

Turning to `C/C(=N/Oc1nc(C)cc(C)n1)c1ccc(F)cc1`, the “activation” value was -0.472%.

Take `C=CCn1c(O)c(N=NC(=O)CNC(=O)c2ccco2)c2ccccc21`: the “activation” value was 1.45%. On to `CC(C)COC(=O)N1C[C@H](O)C[C@H]1C(=O)Nc1ccc(Cl)cc1`, for which the “activation” value was -11.9%. `Cn1cc(C(=O)NCC(=O)Nc2ccccc2Br)cn1`: the “activation” value is 5.93%.

Turning to `COc1ccc(CNC(=O)c2cnn3c(C(F)F)cc(C)nc23)cc1`, the “activation” value is -10.7%.

Turning to `COc1ccccc1-c1cnc2c(Nc3cccc(OC(F)(F)C(F)F)c3)nccn12`, the “activation” value was 7.41%. On to `O=C1CC(NS(=O)(=O)c2cccs2)CN1c1cccc(F)c1` (stereo not given), for which the “activation” value is -8.56%. Turning to `CC1(C)Cc2c(cnn2-c2ccccc2)C(NC(=O)CCN2CCCC2=O)C1` (stereo not given), the “activation” value was 14.1%.

Consider `COc1ccc(C2CC(c3ccc(OC)c(OC)c3)=NN2C(=O)c2ccccc2)cc1` (stereo not given), for which the “activation” value is -16.4%. In the case of `Cc1ccccc1Cc1c(C)nc2c(C(=O)NCc3ccco3)cnn2c1C`, the “activation” value is -8.95%. On to `COc1ccc(-c2cc(C(F)(F)F)n3nc(C(=O)O)cc3n2)cc1OC`, for which the “activation” value was -2.77%.

On to `Cn1nnnc1Sc1ncnc2scc(-c3ccc(F)cc3)c12`, for which the “activation” value is 3.39%. For `CCOc1nc(CC(C)C)c2c(c1C#N)CC(C)(C)OC2` the value was 25.1%; for `CCOc1nc(Nc2ccccc2F)nc(OCC)n1`, -6.36%; for `CCOc1ncccc1C(=O)Nc1ccccc1F`, 40.5%. Then `Cc1cccc(C(=O)NC(=S)NNC(=O)COc2c(C)cccc2C)c1`, with -83.5%; and `CC(=O)c1cccc(NC(=O)CCC(=O)Oc2ccc(C)cc2)c1`, with 5.01%; and `COc1ccc(NC(=O)C2(c3ccc(NC(=O)c4ccc(OC)cc4)cc3)CCCC2)cc1`, with 2.88%. As to `COc1ccc(C(=O)Nc2ccccc2C(=O)Nc2ccncc2)cc1`, the “activation” value was 9.94%. Then `CCOc1ncccc1C(=O)Nc1cccc(S(=O)(=O)NC2=NCCC2)c1`, with -8.06%; and `C/C(Cl)=C\Cn1c(N2CCCC2)nc2c1c(=O)[nH]c(=O)n2C`, with -19.4%.

On to `CCCCn1c(N2CCCC2)nc2c1c(=O)[nH]c(=O)n2C`, for which the “activation” value is -16%.

Regarding `COc1cc2c(cc1OC)-c1cc(N3CCc4ccccc43)nc(=O)n1CC2`, the “activation” value was 3.37%.

On to `Cc1nc2c(c(N3CCOCC3)n1)OCC(=O)N2`, for which the “activation” value was -0.243%. For `CCC(C)c1ccccc1OCCn1ccnc1` (stereo not given), the “activation” value is -5.27%. With `COc1ccc(OCCCCN(C)Cc2ccccc2)cc1`, the “activation” value is -3.62%. With `CC1(C(=O)NS(=O)(=O)c2ccc(C#N)cc2)CCN1C(=O)C1(c2ccccc2)CCCC1` (stereo not given), the “activation” value is 40.5%.

Take `CC1(C(=O)NS(=O)(=O)c2ccc(Cl)s2)CCN1C(=O)C1(c2ccc(Cl)cc2)CCC1` (stereo not given): the “activation” value was 27.2%. For the compound `Cc1noc(C)c1S(=O)(=O)NC(=O)C1(C)CCN1C(=O)C1(c2ccc(Cl)cc2)CCC1` (stereo not given), the “activation” value is -1.31%.

On to `CC1(C(=O)N2CCCCC2)CCN1C(=O)C1(c2ccccc2)CC1` (stereo not given), for which the “activation” value is -6.38%. As to `COC(=O)COc1ccc(C)cc1-n1nc2ccccc2n1`, the “activation” value is 10.7%.

As to `O=c1[nH]c(CN2CCN(c3ccc(O)cc3)CC2)nc2scc(-c3ccc(Cl)cc3)c12`, the “activation” value was -12%.

`O=C(NCc1ccccc1)c1cccnc1Sc1ccccc1`: the “activation” value was -8.65%. Consider `CCC(O)c1nc2ccccc2n1CCc1ccccc1` (stereo not given), for which the “activation” value is -0.99%. With `CC1(C)Cc2c(c(-c3ccco3)nc3n[nH]c(N)c23)CO1`, the “activation” value is -8.85%.

On to `COc1ccc(CCNC(=O)CN2c3cccc4cccc(c34)S2(=O)=O)cc1OC`, for which the “activation” value is -3.21%. In the case of `Fc1cccc(-c2nnn3c2nc(Cl)c2ccccc23)c1`, the “activation” value was 24.5%. As for `CC(=O)c1c(C)oc2ccc(NS(=O)(=O)c3ccc(F)cc3C)cc12`, the “activation” value is -3.96%. As for `CCOC(=O)Cc1nn(Cc2ccccc2)c(=O)c2ccccc12`, the “activation” value was 15.4%. Turning to `O=S(=O)(Nc1ccc(-c2ccc3nncn3n2)cc1)c1ccccc1Cl`, the “activation” value is -6.46%.

For the origin of these results see PubChem BioAssay AID977606 (Broad Institute, 2014).
